A selection: hits, their analogues and other compounds. The true share with any hit is near 2.3%.
Bim-Mcl-1 = inhibitors of Bim peptide binding to Mcl-1, primary screen, biochemical, bead-based flow cytometry, multiplex; 0.1% of 190,000 active; Bim peptide-Mcl-1 binding; inhibition, % at 10 µM; in the data active = inhibition above about 40%;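 also: 0% = no compound tracer wells and 100% = peptide blocker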
Target sequence (Q07820 whole entry, looked up): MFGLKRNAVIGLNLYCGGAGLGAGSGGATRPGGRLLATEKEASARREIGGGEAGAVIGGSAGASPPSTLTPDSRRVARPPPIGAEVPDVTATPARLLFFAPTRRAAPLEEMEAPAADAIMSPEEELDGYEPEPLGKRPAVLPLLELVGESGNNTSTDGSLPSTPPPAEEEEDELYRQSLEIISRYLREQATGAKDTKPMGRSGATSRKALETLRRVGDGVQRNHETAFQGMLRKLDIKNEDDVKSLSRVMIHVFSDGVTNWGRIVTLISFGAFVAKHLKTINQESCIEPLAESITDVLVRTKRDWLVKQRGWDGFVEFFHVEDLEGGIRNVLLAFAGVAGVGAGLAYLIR
BCLXL inh = inhibitors of human Bcl-xL, primary screen, biochemical, fluorescence polarization, HTS; Bcl-2-like protein 1 (Homo sapiens), Q07817; GST-Bcl-xL / FITC-Bim BH3 peptide fluorescence polarization; inhibition, % at 10.9 µM; 0.7% of 320,000 active; AID 2129, 2009;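 active = inhibition above the mean of all tested compounds plus 3 SD, cutoff set per campaign, cut at about 30% in these data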;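 also: 0% = DMSO wells and 100% = unlabeled Bim-BH3 peptide competitor; inhibitors lower millipolarization by displacing the labeled peptide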
Target sequence (Q07817 whole entry, looked up): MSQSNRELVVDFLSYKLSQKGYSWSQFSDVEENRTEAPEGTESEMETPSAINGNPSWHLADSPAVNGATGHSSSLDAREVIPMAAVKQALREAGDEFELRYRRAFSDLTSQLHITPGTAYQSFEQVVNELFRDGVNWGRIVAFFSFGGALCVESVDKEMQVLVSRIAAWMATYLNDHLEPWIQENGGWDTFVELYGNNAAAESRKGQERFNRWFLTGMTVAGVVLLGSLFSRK
Mcl1 Noxa PPI = Mcl-1/Noxa binding inhibitors, primary screen, biochemical, TR-FRET, 1536-well; Induced myeloid leukemia cell differentiation protein Mcl-1 (Homo sapiens), Q07820; TR-FRET Mcl-1/Noxa peptide binding, 2 h; inhibition, % at 21.7 µM; 1.5% of 220,000 active; AID 1022, 2008;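 active = compounds that cut the protein-peptide binding signal by more than 50% relative to plate controls in a single-dose test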;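 also: His-tagged Mcl-1 with rhodamine Noxa BH3 peptide and terbium anti-His antibody; 0% = Mcl-1 plus Noxa peptide wells and 100% = peptide-only wells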
Mcl1-Bid inh = Mcl-1/Bid binding inhibitors, primary screen, biochemical, TR-FRET, 1536-well; TR-FRET Mcl-1/Bid-Dy647 peptide binding; inhibition, % at 21.7 µM; 0.97% of 220,000 active;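 active = compounds that cut the binding signal by more than half at the single screening dose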;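 also: His-tagged Mcl-1 with europium anti-His antibody binding Bid BH3 peptide; 0% = Mcl-1 plus peptide wells and 100% = peptide-only wells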
MCL1 BIM primary = inhibitors of MCL1 binding to BIM-BH3, primary screen, biochemical, fluorescence polarization; Induced myeloid leukemia cell differentiation protein Mcl-1 (Homo sapiens), Q07820; GST-MCL1 / FITC-Bim-BH3 fluorescence polarization; inhibition, % at 10.9 µM; 0.68% of 320,000 active;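 active = inhibition above the mean inhibition of all tested compounds plus 3 SD, set per campaign, cut at about 40% in these data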;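 also: 0% = DMSO wells and 100% = unlabeled Bim-BH3 peptide control; higher means more loss of mP so more displacement of Bim peptide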
GLD-1 RNA inh = GLD-1/TGE RNA complex disruptors, primary screen, biochemical, fluorescence polarization; Female germline-specific tumor suppressor gld-1 (Caenorhabditis elegans), Q17339; purified GLD-1 + fluorescein TGE RNA; inhibition, % at 5.96 µM; 0.44% of 320,000 active; AID 2280, 2010;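 active = percent inhibition above a per-plate cutoff, the plate mean of test compounds plus 3 SD, cut at about 30% in these data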;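 also: 0% = DMSO wells with GLD-1 and probe and 100% = wells lacking GLD-1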
Starred values were filed as active, the others as inactive.

How did CC(=O)Nc1ccc(S(=O)(=O)N[C@@H](C)C(=O)NC2CCCc3ccccc32)cc1 (some centres not stated) do in these assays?
GLD-1 RNA inh: -2

How did COC(=O)C1=C(C)N(Cc2ccco2)C(=O)/C1=C\c1ccc(N(C)C)cc1 do in these assays?
Bim-Mcl-1: 0; BCLXL inh: 4; Mcl1 Noxa PPI: 54*; Mcl1-Bid inh: -66; MCL1 BIM primary: -7; GLD-1 RNA inh: -3

Results for O=c1/c(=C/c2ccccn2)sc2nc3ccccc3n12 ?
Bim-Mcl-1: 0; BCLXL inh: 21; Mcl1 Noxa PPI: 44; Mcl1-Bid inh: 47; MCL1 BIM primary: 27; GLD-1 RNA inh: 20

Results for O=C(NCc1ccc(/C=c2\sc3n(c2=O)CCN=3)o1)C(=O)Nc1ccccc1 ?
Bim-Mcl-1: 1; BCLXL inh: 12; Mcl1 Noxa PPI: 56*; Mcl1-Bid inh: -51; MCL1 BIM primary: 26; GLD-1 RNA inh: 1

What do the screens show for `N=C1/C(=C\c2coc3ccccc3c2=O)C(=O)N=C2SC(c3ccncc3)=NN12`?
BCLXL inh: -28; Mcl1 Noxa PPI: 61*; Mcl1-Bid inh: -159; MCL1 BIM primary: -38; GLD-1 RNA inh: -84

How did O=C(c1ccc2ccccc2c1)N1CCN(c2ccc(O)cc2)CC1 do in these assays?
Bim-Mcl-1: 5; BCLXL inh: 12; Mcl1 Noxa PPI: 53*; Mcl1-Bid inh: -41; MCL1 BIM primary: 15; GLD-1 RNA inh: -1

Results for COc1cc(C(=O)Oc2cccc(C)c2)cc(OC)c1OC ?
Bim-Mcl-1: -5; BCLXL inh: 2; Mcl1 Noxa PPI: -9; Mcl1-Bid inh: -15; MCL1 BIM primary: 1; GLD-1 RNA inh: 1

What do the screens show for `COc1cc(C(CC(=O)N2CCCC2)c2c(OC)cc(OC)c3c(-c4ccccc4)cc(=O)oc23)cc(OC)c1OC` (configuration not stated)?
BCLXL inh: 7; Mcl1 Noxa PPI: 36; Mcl1-Bid inh: -49; MCL1 BIM primary: 19; GLD-1 RNA inh: 0

How did CC(C)CCN(C(=O)c1ccccn1)c1c(N)n(Cc2ccccc2)c(=O)[nH]c1=O do in these assays?
GLD-1 RNA inh: 0

Results for NNc1nc2c(-c3ccc(F)cc3)nnn2c2ccccc12 ?
Bim-Mcl-1: 6; BCLXL inh: 16; Mcl1 Noxa PPI: 69*; Mcl1-Bid inh: -23; MCL1 BIM primary: 8; GLD-1 RNA inh: -26

What do the screens show for `COc1ccc(-c2cc(C(F)(F)F)nc(N3CCOCC3)n2)cc1OC`?
Bim-Mcl-1: 6; BCLXL inh: 3; Mcl1 Noxa PPI: 14; Mcl1-Bid inh: 91*; MCL1 BIM primary: -1; GLD-1 RNA inh: 2

What do the screens show for `COc1ccc(C(C)=O)cc1COc1ccc(Cl)cc1Cl`?
BCLXL inh: 5; Mcl1 Noxa PPI: -11; Mcl1-Bid inh: 92*; MCL1 BIM primary: -2; GLD-1 RNA inh: 4

Results for COc1ccc(CCN(C)S(=O)(=O)c2cn(C)c(=O)n(C)c2=O)cc1OC ?
BCLXL inh: -3; MCL1 BIM primary: -7; GLD-1 RNA inh: -1

How did CCOC(=O)c1ccc(N/N=C/c2cc(Br)cc([N+](=O)[O-])c2O)cc1 do in these assays?
Bim-Mcl-1: 1; BCLXL inh: 3; Mcl1 Noxa PPI: 61*; Mcl1-Bid inh: -6; MCL1 BIM primary: 3; GLD-1 RNA inh: -3

Results for CC(C)=CC(=O)Nc1ccc(S(=O)(=O)Nc2ccccn2)cc1 ?
Bim-Mcl-1: -4; BCLXL inh: 7; Mcl1 Noxa PPI: -3; Mcl1-Bid inh: -29; MCL1 BIM primary: 4; GLD-1 RNA inh: -2

Results for O=C(COC(=O)c1ccccc1Br)NCCC1=CCCCC1 ?
Bim-Mcl-1: 1; BCLXL inh: 11; Mcl1 Noxa PPI: 18; Mcl1-Bid inh: -25; MCL1 BIM primary: 8; GLD-1 RNA inh: 4

What do the screens show for `CCN(C(=O)c1ccc(S(=O)(=O)N2CCCCC2)cc1)C1CCS(=O)(=O)C1` (configuration not stated)?
BCLXL inh: 9; MCL1 BIM primary: 5; GLD-1 RNA inh: 4

Results for CCN(CC)c1ccc(NC(=O)CSc2ccsc2[N+](=O)[O-])c(C)c1 ?
Bim-Mcl-1: -4; BCLXL inh: 7; Mcl1 Noxa PPI: 66*; Mcl1-Bid inh: -86; MCL1 BIM primary: 33; GLD-1 RNA inh: 3

How did O=C(C[C@H]1C/C=C\CC[C@@H](Cc2ccc(F)cc2)C(=O)OC[C@H]2CCCN2C1=O)NCCO do in these assays?
GLD-1 RNA inh: 2

Results for O=C(NC1CCCc2c1cnn2-c1ccc(F)cc1F)c1ccccn1 (configuration not stated) ?
Bim-Mcl-1: 0; BCLXL inh: 31*; Mcl1 Noxa PPI: -6; Mcl1-Bid inh: -10; MCL1 BIM primary: -4; GLD-1 RNA inh: -5

What do the screens show for `CCC(C)(C)n1nnnc1C(c1cccc(C#N)c1)N1CCN(c2cccc(C)c2C)CC1` (configuration not stated)?
Bim-Mcl-1: -3; BCLXL inh: -4; Mcl1 Noxa PPI: 70*; Mcl1-Bid inh: -11; MCL1 BIM primary: -4; GLD-1 RNA inh: -1

What do the screens show for `Cc1ccc2c(c1)c1c3n2CCCNC3CCC1` (configuration not stated)?
Bim-Mcl-1: -6; BCLXL inh: 2; Mcl1 Noxa PPI: 2; Mcl1-Bid inh: 63*; MCL1 BIM primary: -2; GLD-1 RNA inh: -9

How did CCn1c(SCC(=O)N2CCOCC2)nc2oc3c(Cl)cc(Cl)cc3c(=O)c2c1=O do in these assays?
Bim-Mcl-1: 0; BCLXL inh: 18; Mcl1 Noxa PPI: 54*; Mcl1-Bid inh: -66; MCL1 BIM primary: 21; GLD-1 RNA inh: 3

What do the screens show for `CCOC(=O)C1(CCOc2ccccc2)CCN(CC(O)CO)CC1` (configuration not stated)?
BCLXL inh: 0; MCL1 BIM primary: 8; GLD-1 RNA inh: 6

Results for Cc1oc2ccc(O)cc2c1C(=O)c1ccccc1 ?
BCLXL inh: -2; MCL1 BIM primary: -7; GLD-1 RNA inh: 0

Results for CC(=O)Nc1nonc1-c1nc2ccccc2n1N(C(C)=O)C(C)=O ?
Bim-Mcl-1: 2; BCLXL inh: 12; Mcl1 Noxa PPI: 52*; Mcl1-Bid inh: -36; MCL1 BIM primary: 16; GLD-1 RNA inh: 8

Results for NS(=O)(=O)c1ccc(NC(=S)NC(=O)c2cccs2)cc1 ?
BCLXL inh: 5; Mcl1 Noxa PPI: 1; Mcl1-Bid inh: -42; MCL1 BIM primary: 15; GLD-1 RNA inh: 5

Source: PubChem
